15 compounds from PMC13083723 (Patterns, 2026) can be followed below.

Molecules are shown by their SMILES. Hit rate of the full screen: of about 5,400 compounds, about 190 (3.5%) showed an effect of 50% or more. This is one part of a sample in which strong results are shown more often than they occur.

In this assay the test system is Vero-E6. In words: primary screen, phospholipidosis by LipidTOX staining; higher = more effect of the substance. The note with it: 10 µM. How it is done: To measure drug-induced PLD in Vero-E6 cells, we used the HCS LipidTOX Red Phospholipidosis Detection Reagent (Invitrogen, #H34351), which is non-toxic to cell growth and remains well retained after aldehyde fixation. In this setup, compounds (at 10 μM concentration) and controls (amiodarone: 10 μM concentration; DMSO: 0.1 v/v %) were added to clear-bottom, 384-well plates (PhenoPlate 384-well, black, optically clear flat bottom, tissue-culture treated, Revvity #6057302) using the Echo Liquid Handler (Labcyte).
In the case of `CN1C[C@H](CNC(=O)OCc2ccccc2)C[C@@H]2c3cccc4c3c(cn4C)C[C@H]21`, the result_ITMP stood at 61.8%.

`Oc1ccc2c3c1O[C@H]1c4[nH]c5ccccc5c4C[C@@]4(O)[C@@H](C2)N(CC2CC2)CC[C@]314`: the result_ITMP is reported as 37.4%.

`COc1cc2c(cc1OC)[C@@]13CCN4CC5=CCO[C@H]6CC(=O)N2[C@H]1[C@H]6[C@H]5C[C@H]43`: the result_ITMP amounted to 1.12%.

For `C[C@@H]1CN([C@H]2CC[C@](C#N)(c3ccc(F)cc3)CC2)CC[C@]1(C(=O)O)c1ccccc1`, the result_ITMP was -9.01%.

On to `C[C@H]1CCC/C=C/[C@@H]2C[C@H](O)C[C@H]2[C@H](O)/C=C/C(=O)O1`, for which the result_ITMP was -2.38%.

Turning to `C=CC[C@]1(O)CC[C@H]2[C@@H]3CCC4=CCCC[C@@H]4[C@H]3CC[C@@]21C`, the result_ITMP stood at 0.46%.

As to `C#C[C@]1(O)CC[C@H]2[C@@H]3CCC4=CC(=O)CC[C@]4(C)[C@H]3CC[C@@]21C`, the result_ITMP is -7.32%.

For the compound `COC(=O)C[C@](O)(CCC(C)(C)O)C(=O)O[C@@H]1C(OC)=C[C@]23CCCN2CCc2cc4c(cc2[C@H]13)OCO4`, the result_ITMP worked out at -10.1%.

In the case of `CN1[C@@H]2CC[C@H]1C[C@@H](OC(=O)c1cc(Cl)cc(Cl)c1)C2`, the result_ITMP is recorded as 9.65%.

With `CCN1C[C@]2(COC(=O)c3ccccc3N3C(=O)C[C@H](C)C3=O)CC[C@H](OC)[C@@]34[C@@H]5C[C@H]6[C@H](OC)[C@@H]5[C@](O)(C[C@@H]6OC)[C@@](O)([C@@H](OC)[C@H]23)[C@@H]14`, the result_ITMP is on record as 0.37%.

Take `CCCOC(C(=O)OC1CCN(C)CC1)(c1ccccc1)c1ccccc1`: the result_ITMP is reported as 63.8%.

Take `CN(CCc1ccc(Cl)c(Cl)c1)CCN1CCCC1`: the result_ITMP is listed as 51.3%.

On to `C[N@+]1(CC2CC2)CC[C@]23c4c5ccc(O)c4O[C@H]2C(=O)CC[C@@]3(O)[C@H]1C5`, for which the result_ITMP is reported as 0.23%.

As for `CC(=O)OC[C@]12CCC(C)=C[C@H]1O[C@@H]1[C@H](O)[C@@H](OC(C)=O)[C@@]2(C)[C@]12CO2`, the result_ITMP was -25.8%.

As for `Cc1onc(O)c1C[C@H](N)C(=O)O` [R4A_0004356_001 / SPE_K92493880], the result_ITMP is given as -0.72%.
